For some assays here: Entries with a potency or affinity are not part of this list.

Holding throughout (design): scale not given: direction of the effect not stated beside the values
The target of assay [1] is Protein translocase subunit SecA (Escherichia coli (strain K12)) (UniProt P10408). Kind of assay: Assay to Identify E. coli SecA ATPase Inhibitors. Type of assay: functional. As to conditions: 30 µM.
Assay [2] concerns the target T1, Ubiquitin-activating enzyme e1, putative (Leishmania donovani (strain BPK282A1)) (UniProt E9BSI1).
T1 sequence (whole entry): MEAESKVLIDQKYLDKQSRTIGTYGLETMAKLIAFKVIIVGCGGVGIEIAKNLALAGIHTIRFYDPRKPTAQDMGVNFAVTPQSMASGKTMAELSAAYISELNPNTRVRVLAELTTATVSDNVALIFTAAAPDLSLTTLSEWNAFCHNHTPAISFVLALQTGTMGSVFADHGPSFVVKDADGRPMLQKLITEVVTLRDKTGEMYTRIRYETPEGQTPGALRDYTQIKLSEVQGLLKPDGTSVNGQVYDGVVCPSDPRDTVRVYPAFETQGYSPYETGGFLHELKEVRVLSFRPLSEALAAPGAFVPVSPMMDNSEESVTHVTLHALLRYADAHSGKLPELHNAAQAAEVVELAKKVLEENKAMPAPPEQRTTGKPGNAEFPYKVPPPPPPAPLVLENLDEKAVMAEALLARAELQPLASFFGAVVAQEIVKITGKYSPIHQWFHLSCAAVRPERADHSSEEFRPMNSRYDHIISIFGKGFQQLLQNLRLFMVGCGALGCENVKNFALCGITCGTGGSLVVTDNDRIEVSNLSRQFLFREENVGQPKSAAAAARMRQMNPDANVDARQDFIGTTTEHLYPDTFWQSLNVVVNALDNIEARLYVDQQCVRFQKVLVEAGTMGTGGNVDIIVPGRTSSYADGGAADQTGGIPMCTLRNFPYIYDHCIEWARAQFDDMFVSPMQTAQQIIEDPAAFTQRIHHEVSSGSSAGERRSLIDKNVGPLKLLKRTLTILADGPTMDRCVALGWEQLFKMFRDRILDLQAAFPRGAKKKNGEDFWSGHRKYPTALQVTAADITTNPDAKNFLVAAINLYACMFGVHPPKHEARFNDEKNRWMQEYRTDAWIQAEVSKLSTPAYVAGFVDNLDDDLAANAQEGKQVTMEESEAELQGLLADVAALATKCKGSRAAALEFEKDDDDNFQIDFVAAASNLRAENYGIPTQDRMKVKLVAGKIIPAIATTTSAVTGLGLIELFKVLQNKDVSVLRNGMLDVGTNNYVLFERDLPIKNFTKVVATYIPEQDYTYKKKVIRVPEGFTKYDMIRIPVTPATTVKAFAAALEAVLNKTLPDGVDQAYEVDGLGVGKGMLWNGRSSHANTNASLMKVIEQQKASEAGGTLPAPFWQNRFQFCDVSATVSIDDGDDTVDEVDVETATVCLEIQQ
Description: Leishmania donovani Ubiquitin Activating Enzyme (LdE1). The following applies: 30 µM. It is filed as functional.

In assay [3] the target is AMP-activated protein kinase, AMPK (Homo sapiens) (UniProt P54646+O43741+P54619+Q9UGJ0+Q9Y478+Q13131+Q9UGI9). Description: AMP-dependent Kinase enzyme assay. An in vitro enzyme assay that detects ADP turnover that is directly proportional to AMPK activity. This uses naive AMPK that is activated during the assay with MK-8722. Type of assay: functional. As to conditions: 30 µM.

In assay [4] the target is Sialic acid-binding Ig-like lectin 9 (Homo sapiens) (UniProt Q9Y336). Description: Hs-Siglec9 ALPHAscreen SOP 20170721. As to conditions: 10 µM. For orientation: In Alpha technology, singlet oxygen from a donor bead excites a nearby acceptor bead.
Sequence of Sialic acid-binding Ig-like lectin 9 (Homo sapiens) (Q9Y336 whole entry): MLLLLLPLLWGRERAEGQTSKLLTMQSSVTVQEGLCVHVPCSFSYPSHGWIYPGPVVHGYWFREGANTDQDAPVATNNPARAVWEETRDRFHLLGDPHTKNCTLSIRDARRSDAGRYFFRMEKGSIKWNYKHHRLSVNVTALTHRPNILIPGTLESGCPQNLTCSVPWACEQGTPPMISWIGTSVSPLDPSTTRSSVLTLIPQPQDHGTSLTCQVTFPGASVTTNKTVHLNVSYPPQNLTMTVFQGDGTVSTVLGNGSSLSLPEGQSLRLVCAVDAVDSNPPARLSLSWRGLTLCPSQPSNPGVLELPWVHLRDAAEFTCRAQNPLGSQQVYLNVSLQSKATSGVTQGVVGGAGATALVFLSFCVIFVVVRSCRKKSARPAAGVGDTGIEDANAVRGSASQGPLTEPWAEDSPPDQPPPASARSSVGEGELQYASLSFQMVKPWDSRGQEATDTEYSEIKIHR
Assay [5] relates to Trypanosoma cruzi. Description: Trypanosoma cruzi phosphomannomutase and mannose-1-phosphate guanylyltransferase assay. Type of assay: functional. As to conditions: 10 µM.
Assay [6] deals with T2, Arginase-2, mitochondrial (Homo sapiens) (UniProt P78540).
T2 sequence (whole entry): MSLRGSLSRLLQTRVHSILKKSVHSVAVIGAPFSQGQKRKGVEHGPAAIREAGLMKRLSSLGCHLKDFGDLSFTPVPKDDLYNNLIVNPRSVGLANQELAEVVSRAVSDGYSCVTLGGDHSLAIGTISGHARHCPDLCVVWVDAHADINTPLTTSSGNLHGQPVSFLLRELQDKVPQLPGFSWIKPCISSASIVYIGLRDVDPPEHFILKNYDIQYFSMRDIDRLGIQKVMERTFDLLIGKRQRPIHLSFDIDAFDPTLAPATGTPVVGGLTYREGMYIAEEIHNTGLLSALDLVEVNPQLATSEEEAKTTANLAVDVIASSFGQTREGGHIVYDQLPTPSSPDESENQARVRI
Kind of assay: in vitro enzyme assay to detect the production of urea directly proportional to the activity of Arginase II. Further: in the data most compounds retested in dose-response had high values. The following applies: 33.3 µM. It is filed as functional.

The target of assay [7] is T3, Proteasome subunit beta (Trypanosoma cruzi) (UniProt O96673).
T3 sequence (whole entry): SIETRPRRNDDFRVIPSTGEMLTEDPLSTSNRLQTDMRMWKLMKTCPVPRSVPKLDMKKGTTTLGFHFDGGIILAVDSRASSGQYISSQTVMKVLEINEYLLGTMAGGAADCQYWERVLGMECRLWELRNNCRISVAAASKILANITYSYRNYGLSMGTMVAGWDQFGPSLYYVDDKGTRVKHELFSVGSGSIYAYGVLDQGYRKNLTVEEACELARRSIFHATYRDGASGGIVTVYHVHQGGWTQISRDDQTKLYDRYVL
Description: Trypanosoma cruzi proteasome chymotrypsin-like activity (TcProtChymo) assay. Further: in the data most compounds retested in dose-response had high values. It is filed as functional. As to conditions: 9.37 µM.

The species named for assay [8] is Homo sapiens. Description: To identify inhibition of the IFN signalling (Jak-Stat) pathway via expression of an eGFP reporter gene under the control of an IFN-stimulated response element (ISRE) containing MxA promoter. Type of assay: functional. As to conditions: 30 µM. A general note: In a reporter assay the amount or activity of a reporter protein is the signal.

In assay [9] the target is T4, Tyrosyl-tRNA synthetase, putative (Trypanosoma cruzi (strain CL Brener)) (UniProt Q4DSP6).
T4 sequence (whole entry): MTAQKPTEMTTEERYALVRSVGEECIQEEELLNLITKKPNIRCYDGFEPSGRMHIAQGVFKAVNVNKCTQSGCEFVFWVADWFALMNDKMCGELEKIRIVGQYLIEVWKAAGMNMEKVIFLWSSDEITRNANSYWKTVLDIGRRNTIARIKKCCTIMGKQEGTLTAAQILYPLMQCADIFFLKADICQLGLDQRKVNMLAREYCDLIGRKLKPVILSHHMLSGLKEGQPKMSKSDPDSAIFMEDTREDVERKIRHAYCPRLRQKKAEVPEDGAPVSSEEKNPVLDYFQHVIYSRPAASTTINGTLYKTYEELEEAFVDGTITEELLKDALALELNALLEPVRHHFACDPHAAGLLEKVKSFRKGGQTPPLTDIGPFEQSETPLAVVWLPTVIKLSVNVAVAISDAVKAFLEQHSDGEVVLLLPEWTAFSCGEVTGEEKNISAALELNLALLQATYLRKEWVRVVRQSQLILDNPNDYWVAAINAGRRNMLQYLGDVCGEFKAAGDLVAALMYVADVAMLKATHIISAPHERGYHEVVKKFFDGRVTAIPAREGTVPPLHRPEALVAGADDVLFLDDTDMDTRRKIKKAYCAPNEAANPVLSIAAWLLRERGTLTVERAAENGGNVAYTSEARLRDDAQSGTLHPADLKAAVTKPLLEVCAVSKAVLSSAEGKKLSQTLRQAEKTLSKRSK
Kind of assay: Trypanosoma cruzi tyrosyl tRNA synthetase (TcYRS) _High Tyrosine SOP. Further: in the data most compounds retested in dose-response had high values. The following applies: 30 µM. Type of assay: functional.

Assay [10] deals with T4, Tyrosyl-tRNA synthetase, putative (Trypanosoma cruzi (strain CL Brener)). Description: Trypanosoma cruzi tyrosyl tRNA synthetase (TcYRS) SOP. It is filed as functional. The following applies: 30 µM.
Assay [11] deals with Chromo domain-containing protein 1 (Saccharomyces cerevisiae (strain ATCC 204508 / S288c) (Baker's yeast)) (UniProt P32657). Description: ScCHD-1 Enzyme Inhibition Assay. Further: in the data most compounds retested in dose-response had high values. It is filed as functional. As to conditions: 30 µM.
Sequence of Chromo domain-containing protein 1 (Saccharomyces cerevisiae (strain ATCC 204508 / S288c) (Baker's yeast)) (P32657 whole entry, the tested form may be a part): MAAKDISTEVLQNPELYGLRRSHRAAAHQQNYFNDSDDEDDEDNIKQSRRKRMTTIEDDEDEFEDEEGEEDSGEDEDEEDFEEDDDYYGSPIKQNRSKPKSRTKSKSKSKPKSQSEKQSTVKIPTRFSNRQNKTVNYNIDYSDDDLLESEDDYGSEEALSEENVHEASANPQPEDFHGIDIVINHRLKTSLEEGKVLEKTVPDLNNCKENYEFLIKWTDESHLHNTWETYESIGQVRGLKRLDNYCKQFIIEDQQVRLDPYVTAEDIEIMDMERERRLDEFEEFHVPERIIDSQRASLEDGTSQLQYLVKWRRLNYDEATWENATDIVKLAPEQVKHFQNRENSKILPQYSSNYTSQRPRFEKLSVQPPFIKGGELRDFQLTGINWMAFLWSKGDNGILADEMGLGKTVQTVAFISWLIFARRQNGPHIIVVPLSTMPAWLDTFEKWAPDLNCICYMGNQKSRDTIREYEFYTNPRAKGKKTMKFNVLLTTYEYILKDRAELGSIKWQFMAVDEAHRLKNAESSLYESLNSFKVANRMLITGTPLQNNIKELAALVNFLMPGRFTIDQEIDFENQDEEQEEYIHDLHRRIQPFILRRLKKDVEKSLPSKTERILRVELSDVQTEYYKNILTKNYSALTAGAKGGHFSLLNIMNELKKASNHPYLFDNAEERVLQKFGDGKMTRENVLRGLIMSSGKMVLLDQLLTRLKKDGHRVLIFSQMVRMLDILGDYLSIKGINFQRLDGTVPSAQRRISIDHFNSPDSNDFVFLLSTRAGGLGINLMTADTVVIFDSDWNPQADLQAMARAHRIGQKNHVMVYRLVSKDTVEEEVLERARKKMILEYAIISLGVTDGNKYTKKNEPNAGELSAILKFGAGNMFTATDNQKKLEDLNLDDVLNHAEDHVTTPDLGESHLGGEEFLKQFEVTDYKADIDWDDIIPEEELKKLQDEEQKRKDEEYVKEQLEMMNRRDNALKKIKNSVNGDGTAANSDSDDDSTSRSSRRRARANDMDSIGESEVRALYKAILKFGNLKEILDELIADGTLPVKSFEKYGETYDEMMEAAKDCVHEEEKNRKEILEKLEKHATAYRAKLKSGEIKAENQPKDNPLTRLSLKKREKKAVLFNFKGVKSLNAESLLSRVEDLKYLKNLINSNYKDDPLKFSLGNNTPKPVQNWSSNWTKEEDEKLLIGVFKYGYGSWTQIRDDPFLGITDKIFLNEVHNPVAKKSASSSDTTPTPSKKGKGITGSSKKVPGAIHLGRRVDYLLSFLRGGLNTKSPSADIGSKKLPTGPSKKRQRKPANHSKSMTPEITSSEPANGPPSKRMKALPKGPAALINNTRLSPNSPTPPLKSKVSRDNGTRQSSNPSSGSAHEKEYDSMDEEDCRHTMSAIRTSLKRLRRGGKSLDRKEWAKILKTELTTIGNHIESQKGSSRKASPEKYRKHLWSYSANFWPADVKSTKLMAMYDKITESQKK

Sequence of Protein translocase subunit SecA (Escherichia coli (strain K12)) (P10408 whole entry): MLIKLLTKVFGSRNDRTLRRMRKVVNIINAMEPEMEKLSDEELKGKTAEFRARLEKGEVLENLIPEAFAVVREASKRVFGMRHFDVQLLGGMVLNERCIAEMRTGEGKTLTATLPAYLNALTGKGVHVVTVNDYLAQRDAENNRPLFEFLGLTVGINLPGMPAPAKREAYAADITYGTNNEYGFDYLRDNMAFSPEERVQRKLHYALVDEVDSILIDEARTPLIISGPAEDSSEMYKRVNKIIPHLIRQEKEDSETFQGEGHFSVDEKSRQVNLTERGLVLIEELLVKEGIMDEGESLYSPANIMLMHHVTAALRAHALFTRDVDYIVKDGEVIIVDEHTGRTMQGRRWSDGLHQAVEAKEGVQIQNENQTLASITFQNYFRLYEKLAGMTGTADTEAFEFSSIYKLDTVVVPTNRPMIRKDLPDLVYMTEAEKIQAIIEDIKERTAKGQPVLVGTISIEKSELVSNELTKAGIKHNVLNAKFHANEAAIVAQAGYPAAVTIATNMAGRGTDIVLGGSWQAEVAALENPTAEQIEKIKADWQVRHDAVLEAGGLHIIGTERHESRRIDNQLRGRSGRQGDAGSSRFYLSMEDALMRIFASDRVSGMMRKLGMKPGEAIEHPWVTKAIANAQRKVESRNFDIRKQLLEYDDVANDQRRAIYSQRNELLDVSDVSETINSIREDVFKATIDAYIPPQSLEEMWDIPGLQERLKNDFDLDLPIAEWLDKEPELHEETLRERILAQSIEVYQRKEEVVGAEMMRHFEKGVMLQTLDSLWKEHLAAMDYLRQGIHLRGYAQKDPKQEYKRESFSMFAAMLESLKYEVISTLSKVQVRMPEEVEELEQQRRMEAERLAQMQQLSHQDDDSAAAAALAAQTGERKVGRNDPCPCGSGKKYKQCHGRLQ

For the compound `COCC1CCN(C(=O)c2cccc(S(=O)(=O)NC3CCCC3)c2)C1` (stereo not given), the Percent Effect was 1.68% in assay [1]; 16.2% in assay [2]; -0.427% in assay [3]; 10.5% in [4]; 1.66% in assay [5]; 10.2% in assay [6]. Further, the Percent Effect in [7] is 17.4%; in assay [8] it was 13.5%; in assay [9] it was 5.38%; in [10], 21%; in [11] it was -13.4%.

For the compound `Cc1cnn(C2CCCN(C(=O)c3ccnc(-n4ccnc4)c3)C2)c1` (stereo not given), the Percent Effect is -2.31% in assay [1]; 8.86% in assay [2]; 2.83% in assay [3]; 0.259% in assay [4]; -0.513% in [5]; 3.66% in assay [6]. The Percent Effect in assay [7] is 8.23%; in assay [8] it was 0.141%; in assay [9], 4.17%; in assay [10] it was 17.7%; in assay [11] it was -27.2%.

For the compound `O=C(COc1coc(CN2CCCCC2)cc1=O)Nc1ccccc1Cl`, the Percent Effect was -4.47% in assay [1]; 4% in assay [2]; 6.82% in [3]; 3.14% in assay [4]; -2.16% in assay [5]; -8.28% in assay [6]. The Percent Effect is 12.2% in [7]; -3.22% in [8]; 10.6% in [9]; 12.8% in [10]; 0.706% in assay [11].

For the compound `CCc1ccc(OCC(O)CN2CCC(O)CC2)cc1` (stereo not given), the Percent Effect in assay [1] is -6.44%; in [2], -2.6%; in [3], 5.75%; in assay [4], -12.1%; in assay [5], -4.21%; in assay [6] it was -1.05%. Also, the Percent Effect in [7] is 5.42%; in assay [8] it was 11.1%; in assay [9] it was -2.86%; in [10] it was 0%; in assay [11], -19%.

As to `Cc1n[nH]c(C2CN(C(=O)Cn3ccccc3=O)CCO2)n1` (stereo not given), the Percent Effect in assay [1] is -8.02%; in [2], 1.27%; in assay [3], 4.25%; in assay [4] it was 2.29%; in assay [5] it was -1.13%; in [6], 2.37%. For the same compound, the Percent Effect was 6.35% in assay [7]; 1.57% in assay [8]; 0% in [9]; 2.53% in assay [10]; -9.48% in assay [11].

Consider `Cc1nn(C)c(Cl)c1CNCc1cccnc1N1CCN(C)CC1`, for which the Percent Effect in [1] was -3.92%; in assay [2], 13.2%; in assay [3] it was 2.58%; in assay [4] it was 7%; in assay [5] it was 2.24%; in assay [6] it was -5.92%. For the same compound, the Percent Effect in assay [7] is 17.4%; in assay [8] it was 4.03%; in assay [9] it was 3.19%; in assay [10], 18.2%; in [11] it was -6.12%.

Regarding `COCCNC(=O)c1ccc(C)c(-n2cccc2)c1`, the Percent Effect in [1] was 2.25%; in assay [2] it was 13.2%; in assay [3], 4.41%; in [4], -4.12%; in assay [5] it was -3.8%; in assay [6], -2.37%. For the same compound, the Percent Effect in [7] is 14.3%; in assay [8], -4.52%; in assay [9], 7.45%; in assay [10], 7.79%; in assay [11], -3.58%.

On to `Cc1cc(NS(=O)(=O)c2ccccc2F)ccc1-n1cccc1C(=O)O`, for which the Percent Effect in [1] is -2.35%; in [2], 2.63%; in [3], 6.59%; in [4], 4.36%; in assay [5], -1.27%; in assay [6] it was -7.1%. For the same compound, the Percent Effect is 24.1% in assay [7]; -10.4% in assay [8]; -4.25% in [9]; 0% in assay [10]; -2.97% in assay [11].

Regarding `COc1cccc(CN(C)C(=O)CN2CCN(c3nccn3C)CC2)c1`, the Percent Effect is -1.77% in [1]; 8% in assay [2]; -12.7% in assay [3]; 7.67% in assay [4]; 3.99% in [5]; 14.1% in assay [6]. Moreover, the Percent Effect in assay [7] was 20.6%; in [8], 1.29%; in assay [9], 10.4%; in [10], 21%; in [11], -3.45%.

`Cc1cnc(CN(C)C2CCN(CCn3cc(C#N)cn3)C2)o1` (stereo not given): the Percent Effect in assay [1] is 2.65%; in assay [2] it was 16.2%; in assay [3], -13.3%; in [4] it was -2.11%; in assay [5], -7.83%; in [6], -2%. Besides, the Percent Effect in assay [7] was 21.4%; in assay [8], 6.73%; in assay [9], 3.45%; in assay [10], 11.1%; in assay [11] it was -2.79%.

For the origin of these results see ChEMBL document CHEMBL3988442, “University of Dundee, Small-Polar-MMV Screening Library” (2021).
